# Source: PMC5540273 (PLoS ONE, 2017)
# Test system: ZAK
# Conditions: concentration: 1 μM,replicates: in singlicate; n = 1
# 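Also: KINOMEscan kinase panel screen.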
row,SMILES,%Inh [%]
1,CSc1nccc(-c2c(-c3ccc(F)cc3)ncn2CCCN2CCOCC2)n1.Cl [SB-217146],0
2,C[C@@H]1CNc2c(sc3ccc4nc(-c5ccncc5)ccc4c23)C(=O)N1,0
3,CCOC(=O)N1CCC(n2cnc(-c3ccc(F)cc3)c2-c2ccnc(N)n2)CC1 [SB-219952],9
4,CN1CCN(CCCNc2nccc(-c3c(-c4ccc(F)cc4)nn4cc(C(N)=O)ccc34)n2)CC1 [GW622475],31
5,COc1cc(Nc2nccc(N3CCC(NC(=O)c4cccc(C#N)c4)C3)n2)cc(OC)c1OC (stereo not shown) [GSK1379751],0
6,O=C1NCCc2[nH]c(-c3ccncc3)cc21,20
7,O=C(Nc1cccc(C(F)(F)F)c1)c1cccc(Oc2ccc3nccn3n2)c1,35
8,CCN1CCN(CCCC(=O)Nc2n[nH]c3nc(-c4ccc(O)cc4)c(Br)cc23)CC1 [SB-731579],0
9,Cc1n[nH]c2cc(Nc3ccnc(Nc4cccc(CN5CCOCC5)c4)n3)ccc12 [GW682569],14
10,Cl.Cl.NC[C@H](CC1CCCCC1)NC(=O)c1ccc(-c2ccnc3[nH]ccc23)s1 [GSK1581428],0
11,Cc1ccc(Nc2ccnc(Nc3ccc4c(c3)CS(=O)(=O)C4)n2)cc1O.Cl [GW579362],56
12,CCNCC(Cc1ccccc1)NC(=O)c1cc(Br)c(-c2ccnc3[nH]ccc23)s1.Cl.Cl (stereo not shown) [GSK1383280],15
13,Cn1ccc2ncnc(Oc3ccc(NC(=O)Nc4cccc(C(F)(F)F)c4)c(F)c3)c21,18
14,CCCC(=O)Nc1n[nH]c2ncccc12 [SB-601436],20
15,Cn1ccc2ncnc(Oc3ccc(NC(=O)Nc4ccnc(C(F)(F)F)c4)c(Cl)c3)c21,17
16,CCn1c(-c2nonc2N)nc2cncc(Br)c21 [SB-738004],15
17,Cc1nnc(-c2ccc3occ(-c4ccc(S(C)=O)cc4)c3n2)o1 (stereo not shown),0

row,SMILES,%Inh [%]
1,C[C@@H]1CCN(C(=O)N2CCCC2)C[C@@H]1N(C)c1ncnc2[nH]ccc12,12
2,CC(=O)Nc1ccc(-c2cc3ncnc(SCC(=O)O)c3s2)cc1,40
3,CC(C)c1nc(-c2cccc(NS(=O)(=O)c3ccccc3)c2)c(-c2ccnc(Nc3ccc4c(c3)CN(C)CC4)n2)s1 [GSK1649598],98.6
4,CC(C)S(=O)(=O)N1CCN(Cc2ccc3c(c2)nc(NC(=O)c2ccsc2)n3C[C@H](O)c2ccccc2)CC1 [GW635815],1
5,Cn1ccc2ncnc(Oc3ccc(NC(=O)Nc4cc(C(C)(C)C)on4)c(Cl)c3)c21,87
6,CS(=O)(=O)c1cccc(CNc2nc(Nc3ccc4c(c3)[C@@H]3C[C@@H]4CNC3=O)ncc2C(F)(F)F)c1,0
7,CC(=O)c1c(-c2ccncc2)[nH]c(-c2ccncc2)c1C [GW493036],34
8,Cc1cccc2c(-c3ccncc3)c(-c3ccc(F)cc3)nn12.Cl [GW461487],0
9,CN(c1ccc2c(c1)nc(NCc1ccc(F)cc1)n2C)c1ccnc(Nc2ccc(CS(C)(=O)=O)cc2)n1.Cl [GW813244],41
10,COC(=O)c1cccc(NC(=O)NC2CCN(c3ccnc(NCc4ccc(F)cc4)n3)CC2)c1 [GSK1379860],0
11,COc1cc2c(Nc3ccc(NC(=O)c4ccccc4)cc3)ncnc2cc1OCCCN1CCOCC1 [GSK301329],8
12,Nc1nccc(-c2ccc3c(N)n[nH]c3c2)n1 [GSK1034945],1
13,COc1ccc(Nc2nccc(N3CCC(NC(=O)c4cccc(C#N)c4)C3)n2)cc1 (stereo not shown) [GSK1379730],26
14,N#Cc1cccc(C(=O)NC2CCN(c3ccnc(Nc4ccc(F)cc4)n3)C2)c1 (stereo not shown) [GSK1379708],0
15,CN1CCN(CCNc2nc3cc(Oc4ccc(NC(=O)Nc5cc(C(F)(F)F)ccc5F)cc4)ccc3[nH]2)CC1.Cl.Cl [GW768504],2
16,COc1cccc(OC)c1C(=O)Nc1cccc(-c2nn3ccccc3c2-c2ccnc(Nc3cccc(F)c3)n2)c1 [GSK361065],66
17,Cl.c1ccc(Oc2ccc(Nc3ccnc4cc(-c5ccc(CN6CCNCC6)o5)ccc34)cc2)nc1 [GW567142],60
